Measured values: PubChem BioAssay AID1159580 (chemical genetic matrix, 2015)
Values joined by “and” are separate entries in the source; they are usually repeats but may differ in a detail not shown here. Equal values may be shown once. The campaign covered roughly 5,500 compounds. About 2,000 (36%) were called active. Another 18% or so got no clear call; they are omitted. Rule as the data show it: active = normalized growth mostly below about 0.91 (no sharp cut-off); inconclusive = no clear call, values can overlap the other calls; inactive = mostly above about 0.92. This is one part of the list.

Experiment: chemical genetic growth profiling, strain panel (AID 1159580);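 also: tested at 20 µM; growth read once vehicle control cultures reached saturation at 30 °C; 1 = growth at the plate median or of vehicle wells; lower values mean less growth of the strain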
Conditions: S. cerevisiae deletion strains, growth OD
[1] = locus YAL013W, strain DEP1, active compounds read low
[2] = locus YGR078C, strain PAC10, active compounds read low
[3] = locus YMR263W, strain SAP30, active compounds read low
[4] = locus YNL322C, strain KRE1, active compounds read low
[5] = locus YPL055C, strain LGE1, active compounds read low

Measured: normalized growth

O=c1ccc2cc(O)c(O)cc2o1
inactive: [1] 1.01 | locus YAL021C, strain ccr4, active compounds read low 1.01 | locus YAL026C, strain drs2, active compounds read low 0.992 | locus YAL030W, strain snc1, active compounds read low 1.03 | locus YBL061C, strain skt5, active compounds read low 1 | locus YBR009C, strain hhf1, active compounds read low 1.03 | locus YBR021W, strain FUR4, active compounds read low 0.974 | locus YBR023C, strain chs3, active compounds read low 1 | locus YBR171W, strain sec66, active compounds read low 1 | locus YBR229C, strain ROT2, active compounds read low 1.01 | locus YBR231C, strain swc5, active compounds read low 0.966 | locus YBR279W, strain paf1, active compounds read low 1.01 | locus YCL011C, strain gbp2, active compounds read low 1.03 | locus YCL016C, strain dcc1, active compounds read low 1 | locus YCL029C, strain bik1, active compounds read low 0.989 | locus YCL061C, strain MRC1, active compounds read low 1 | locus YCL069W, strain vba3, active compounds read low 0.999 | locus YCR088W, strain abp1, active compounds read low 1.01 | locus YDL005C, strain med2, active compounds read low 1.02 | locus YDL035C, strain GPR1, active compounds read low 0.999 | locus YDL040C, strain nat1, active compounds read low 1.02 | locus YDL074C, strain BRE1, active compounds read low 1 | locus YDL101C, strain DUN1, active compounds read low 1.01 | locus YDL185W, strain tfp1, active compounds read low 0.987 | locus YDL192W, strain arf1, active compounds read low 0.991 | locus YDR001C, strain nth1, active compounds read low 0.994 | locus YDR069C, strain doa4, active compounds read low 1.03 | locus YDR101C, strain arx1, active compounds read low 0.98 | locus YDR137W, strain rgp1, active compounds read low 0.913 | locus YDR159W, strain sac3, active compounds read low 0.968 | locus YDR162C, strain NBP2, active compounds read low 1.01 | locus YDR195W, strain ref2 1.01 | locus YDR297W, strain sur2, active compounds read low 1.01 | locus YDR318W, strain mcm21, active compounds read low 0.996 | locus YDR334W, strain swr1, active compounds read low 1 | locus YDR335W, strain msn5, active compounds read low 0.99 | locus YDR388W, active compounds read low 0.996 | locus YDR392W, strain spt3, active compounds read low 1.01 | locus YDR502C, strain sam2, active compounds read low 0.997 | locus YEL003W, strain gim4, active compounds read low 1.03 | locus YEL037C, strain rad23, active compounds read low 1 | locus YEL061C, strain CIN8 (second series), active compounds read low 0.997 | locus YEL061C, strain CIN8, active compounds read low 1.01 | locus YER015W, strain faa2, active compounds read low 0.993 | locus YER016W, strain bim1, active compounds read low 0.975 | locus YER110C, active compounds read low 0.991 | locus YER111C, strain swi4, active compounds read low 0.99 | locus YER155C, strain BEM2 (second series), active compounds read low 1.1 | locus YER155C, strain BEM2, active compounds read low 1 | locus YER167W, strain BCK2, active compounds read low 1.01 | locus YFR010W, strain ubp6, active compounds read low 1 | locus YGL078C, strain dbp3, active compounds read low 0.984 | locus YGL086W, strain mad1, active compounds read low 0.987 | locus YGL167C, strain pmr1, active compounds read low 0.998 | locus YGL173C, strain kem1, active compounds read low 0.975 | locus YGL227W, strain vid30, active compounds read low 0.999 | locus YGL240W, strain doc1, active compounds read low 1.05 | locus YGL248W, strain PDE1, active compounds read low 1.01 | locus YGL253W, strain hxk2, active compounds read low 0.984 | [2] 1.01 | locus YGR135W, strain pre9, active compounds read low 0.987 | locus YGR252W, strain gcn5, active compounds read low 0.942 | locus YHR013C, strain ard1, active compounds read low 1.01 | locus YHR027C, strain rpn1, active compounds read low 0.973 | locus YHR030C, strain SLT2, active compounds read low 1.01 and 0.971 | locus YHR079C, strain IRE1 (second series), active compounds read low 0.99 | locus YHR079C, strain IRE1, active compounds read low 0.976 | locus YHR094C, strain hxt1, active compounds read low 0.996 | locus YHR129C, strain ARP1, active compounds read low 1.01 | locus YHR142W, strain chs7, active compounds read low 0.979 | locus YHR200W, strain rpn10, active compounds read low 0.99 | locus YIL066C, strain RNR3, active compounds read low 1.01 | locus YIL073C, strain SPO22, active compounds read low 0.976 | locus YIL125W, strain kgd1, active compounds read low 0.984 | locus YIR030C, strain dcg1, active compounds read low 0.996 | locus YJL092W, strain hpr5, active compounds read low 1.01 | locus YJL095W, strain BCK1 (second series), active compounds read low 1.02 | locus YJL095W, strain BCK1, active compounds read low 1.02 and 0.993 | locus YJL115W, strain asf1, active compounds read low 1.01 | locus YJL129C, strain trk1, active compounds read low 0.973 | locus YJL134W, strain LCB3, active compounds read low 1.02 | locus YJL154C, strain vps35, active compounds read low 1.01 | locus YJL164C, strain tpk1, active compounds read low 1.02 | locus YJL166W, strain qcr8, active compounds read low 1.02 | locus YJL168C, strain set2, active compounds read low 0.985 | locus YJL187C, strain SWE1 (second series), active compounds read low 1.02 | locus YJR043C, strain POL32, active compounds read low 1.02 | locus YJR066W, strain TOR1, active compounds read low 0.978 | locus YKL009W, strain mrt4, active compounds read low 1.01 | locus YKL068W, active compounds read low 1 | locus YKL085W, strain MDH1 (second series), active compounds read low 1 | locus YKL085W, strain MDH1, active compounds read low 1 | locus YKL160W, strain elf1, active compounds read low 0.961 | locus YKL190W, strain CNB1, active compounds read low 1.01 | locus YKR001C, strain vps1, active compounds read low 0.953 | locus YKR026C, strain gcn3, active compounds read low 0.997 | locus YKR091W, strain srl3, active compounds read low 1 | locus YLL001W, strain dnm1, active compounds read low 1.02 | locus YLL026W, active compounds read low 0.999 | locus YLL041C, strain sdh2, active compounds read low 0.995 | locus YLR027C, strain aat2, active compounds read low 1 | locus YLR039C, strain RIC1, active compounds read low 1 | locus YLR058C, strain SHM2, active compounds read low 1.02 | locus YLR102C, strain apc9, active compounds read low 0.987 | locus YLR113W, strain HOG1, active compounds read low 0.957 | locus YLR221C, strain rsa3, active compounds read low 1.02 | locus YLR258W, strain gsy2, active compounds read low 0.994 | locus YLR262C, strain YPT6 (second series), active compounds read low 1.05 | locus YLR262C, strain YPT6, active compounds read low 1.01 | locus YLR268W, strain sec22, active compounds read low 0.972 | locus YLR320W, strain mms22, active compounds read low 1.04 | locus YLR330W, strain CHS5, active compounds read low 1.02 | locus YLR342W, strain FKS1 (second series), active compounds read low 0.965 | locus YLR342W, strain FKS1, active compounds read low 1.02 | locus YLR357W, strain rsc2, active compounds read low 0.994 | locus YLR370C, strain arc18, active compounds read low 1.01 | locus YLR371W, strain rom2, active compounds read low 0.982 | locus YLR384C, strain iki3, active compounds read low 1 | locus YLR418C, strain cdc73, active compounds read low 0.953 | locus YML016C, strain PPZ1, active compounds read low 1.02 | locus YML032C, strain rad52, active compounds read low 1 | locus YML120C, strain ndi1, active compounds read low 1.01 | locus YML124C, strain tub3, active compounds read low 0.996 | locus YMR058W, strain fet3, active compounds read low 0.97 | locus YMR078C, strain ctf18, active compounds read low 0.989 | locus YMR125W, strain sto1, active compounds read low 1.02 | locus YMR129W, active compounds read low 1 | locus YMR205C, strain PFK2, active compounds read low 1.02 | locus YMR223W, strain ubp8, active compounds read low 0.985 | locus YMR231W, strain pep5, active compounds read low 1 | [3] 1 | locus YMR307W, strain GAS1, active compounds read low 0.983 | locus YNL067W, strain RPL9B, active compounds read low 0.989 | locus YNL071W, strain lat1, active compounds read low 1.01 | locus YNL183C, strain NPR1, active compounds read low 0.921 | locus YNL209W, strain ssb2, active compounds read low 1 | locus YNL233W, strain BNI4, active compounds read low 1.01 | locus YNL248C, strain rpa49, active compounds read low 1.03 | locus YNL250W, strain rad50, active compounds read low 1.01 | locus YNL271C, strain bni1, active compounds read low 0.99 | locus YNL298W, strain CLA4, active compounds read low 0.994 | locus YNL307C, strain MCK1, active compounds read low 0.984 | locus YNL322C, strain KRE1 (second series), active compounds read low 1 | [4] 1.01 | locus YNR049C, strain mso1, active compounds read low 1.01 | locus YNR052C, strain pop2, active compounds read low 0.983 | locus YOL006C, strain TOP1, active compounds read low 1.01 | locus YOL012C, strain htz1 0.571 | locus YOL147C, strain pex11, active compounds read low 0.997 | locus YOR001W, strain rrp6, active compounds read low 1.03 | locus YOR061W, strain CKA2, active compounds read low 1.02 | locus YOR069W, strain VPS5, active compounds read low 1.01 | locus YOR070C, strain gyp1, active compounds read low 1 | locus YOR080W, strain dia2, active compounds read low 1 | locus YOR083W, strain WHI5, active compounds read low 0.942 | locus YOR106W, strain vam3, active compounds read low 0.913 | locus YOR136W, strain idh2, active compounds read low 0.993 | locus YOR144C, strain elg1, active compounds read low 0.983 | locus YOR184W, strain ser1, active compounds read low 0.992 | locus YOR231W, strain MKK1, active compounds read low 0.98 | locus YOR265W, strain rbl2, active compounds read low 0.989 | locus YOR270C, strain vph1, active compounds read low 1.06 | locus YOR290C, strain snf2, active compounds read low 1 | locus YOR316C, strain cot1, active compounds read low 0.998 | locus YPL051W, strain arl3, active compounds read low 1 | [5] 0.99 | locus YPL078C, strain atp4, active compounds read low 0.986 | locus YPL106C, strain sse1, active compounds read low 0.983 | locus YPL240C, strain hsp82, active compounds read low 1 | locus YPL256C, strain CLN2, active compounds read low 1 | locus YPR119W, strain clb2, active compounds read low 0.994 | locus YPR141C, strain kar3, active compounds read low 0.993 | locus YPR163C, strain tif3, active compounds read low 1 | locus YPR167C, strain met16, active compounds read low 0.993 | strain wtn01, active compounds read low 0.979

O=Nc1ccc2oc(=O)ccc2c1
active: locus YGR229C, strain SMI1, active compounds read low 0.846
inactive: [1] 0.945 | locus YAL040C, strain CLN3, active compounds read low 0.985 | locus YCL061C, strain MRC1 (second series), active compounds read low 0.973 | locus YDR363W, strain ESC2, active compounds read low 0.917 | locus YER002W, strain NOP16, active compounds read low 1.01 | [2] 0.98 | [3] 0.989 | locus YNL175C, strain NOP13, active compounds read low 0.994 | locus YNL197C, strain WHI3, active compounds read low 0.989 | locus YNL224C, strain SQS1, active compounds read low 0.995 | [4] 1 | locus YOR083W, strain WHI5 (second series), active compounds read low 0.906 | [5] 0.896 | locus YPL241C, strain CIN2, active compounds read low 0.999
